The values that follow come from the supplement of paper PMC8728848.

This excerpt belongs to a sample that is enriched for the strongest signals.

Common to all, as to test: glycan array binding signal (z-score within array); higher = stronger binding
Details in all cases: glycan notation: IUPAC condensed, linker removed

The target in one experiment is Gal3S4S(b1-4)GlcNAc. In a few lines: (§1)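 The binding signal is a Z-score computed within each array and averaged over linkers. Arrays of the same protein sequence at different concentrations or buffers were also averaged together. Data originate from 3228 arrays in the Consortium for Functional Glycomics database, kept only where the protein sequence was available.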

A further experiment addresses GalNAc4S6S(b1-4)GlcNAc. The method in brief: as §1
For experiment [1], the target named is GlcNAc(b1-2)Man(a1-3)[GlcNAc(b1-4)][GlcNAc(b1-2)Man(a1-6)]Man(b1-4)GlcNAc(b1-4)GlcNAc. In a few lines:
as §1

In experiment [2] the target is GlcNAc(b1-2)[GlcNAc(b1-6)]Man(a1-6)[GlcNAc(b1-2)Man(a1-3)][GlcNAc(b1-4)]Man(b1-4)GlcNAc(b1-4)GlcNAc. The method in brief:
as §1

In experiment [3] the target is GlcNAc(b1-3)Gal(b1-4)GlcNAc. The method in brief: as §1
The target in experiment [4] is GlcNAc(b1-3)Gal(b1-4)GlcNAc(b1-3)Gal(b1-4)GlcNAc(b1-2)[GlcNAc(b1-3)Gal(b1-4)GlcNAc(b1-3)Gal(b1-4)GlcNAc(b1-6)]Man(a1-6)[GlcNAc(b1-3)Gal(b1-4)GlcNAc(b1-3)Gal(b1-4)GlcNAc(b1-2)Man(a1-3)]Man(b1-4)GlcNAc(b1-4)[Fuc(a1-6)]GlcNAc. The method in brief: as §1
The target in experiment [5] is GlcNAc(b1-3)[GlcNAc(b1-6)]Gal(b1-4)GlcNAc. In a few lines: as §1
The target in experiment [6] is GlcNAc(b1-4)GlcNAc(b1-4)GlcNAc(b1-4)GlcNAc(b1-4)GlcNAc. In a few lines: as §1
The next experiment addresses Kdn(a2-3)Gal(b1-3)GalNAc. In a few lines: as §1
The target in experiment [7] is Man(a1-3)[Man(a1-6)]Man(b1-4)GlcNAc(b1-4)GlcNAc. In a few lines:
as §1

For another experiment, the target named is Man(a1-6)Man. The method in brief:
as §1

Experiment [8] addresses Neu5Ac(a2-3)Gal(b1-3)GalNAc(b1-4)[Neu5Ac(a2-3)]Gal(b1-4)Glc. The method in brief:
as §1

For experiment [9], the target named is Neu5Ac(a2-3)Gal(b1-3)[Fuc(a1-4)]GlcNAc(b1-3)Gal(b1-3)[Fuc(a1-4)]GlcNAc. In a few lines: as §1
Experiment [10] has as its target Neu5Ac(a2-3)Gal(b1-4)GlcNAc(b1-3)Gal. In a few lines: as §1
The target of experiment [11] is Neu5Ac(a2-3)Gal(b1-4)GlcNAc(b1-3)Gal(b1-4)GlcNAc(b1-6)[Gal(b1-3)]GalNAc. The method in brief:
as §1

Experiment [12] has as its target Neu5Ac(a2-3)Gal(b1-4)[Fuc(a1-3)]GlcNAc(b1-3)GalNAc. In a few lines:
as §1

Experiment [13] addresses Neu5Ac(a2-3)[GalNAc(b1-4)]Gal(b1-4)GlcNAc(b1-3)GalNAc. The method in brief:
as §1

For experiment [14], the target named is Neu5Ac(a2-6)Gal(b1-4)GlcNAc(b1-2)[Neu5Ac(a2-6)Gal(b1-4)GlcNAc(b1-4)]Man(a1-3)[GlcNAc(b1-4)][Neu5Ac(a2-6)Gal(b1-4)GlcNAc(b1-4)Man(a1-6)]Man(b1-4)GlcNAc(b1-4)GlcNAc. The method in brief: as §1
In experiment [15] the target is Neu5Ac(a2-8)Neu5Ac(a2-3)Gal(b1-3)GalNAc(b1-4)[Neu5Ac(a2-3)]Gal(b1-4)Glc. In a few lines: as §1

B1: Gal 12 (Homo sapiens), Q96DT0 (protein)
chain: MSQPSGGRAPGTRIYSWSCPTVMSPGEKLDPIPDSFILQPPVFHPVVPYVTTIFGGLHAGKMVMLQGVVPLDAHRFQVDFQCGCSLCPRPDIAFHFNPRFHTTKPHVICNTLHGGRWQREARWPHLALRRGSSFLILFLFGNEEVKVSVNGQHFLHFRYRLPLSHVDTLGIFGDILVEAVGFLNINPFVEGSREYPAGHPFLLMSPRLEVPCSHALPQGLSPGQVIIVRGLVLQEPKHFTVSLRDQAAHAPVTLRASFADRTLAWISRWGQKKLISAPFLFYPQRFFEVLLLFQEGGLKLALNGQGLGATSMNQQALEQLRELRISGSVQLYCVHS
Consider B1, for which the “glycan array binding signal (z-score)” value was 0.103 in the experiment with Gal3S4S(b1-4)GlcNAc; -0.099 with GalNAc4S6S(b1-4)GlcNAc; 0.085 in experiment [1]; -0.54 in [2]; -0.475 in [3]; 0.115 in [4]. Moreover, the “glycan array binding signal (z-score)” value in experiment [5] is -0.57; in experiment [6], -0.139; with Kdn(a2-3)Gal(b1-3)GalNAc, 0.39; in [7] it was -0.172; with Man(a1-6)Man, -0.442; in experiment [8], 0.416. The “glycan array binding signal (z-score)” value was -0.082 in [9]; -0.004 in experiment [10]; -0.81 in [11]; 2.37 in [12]; -0.063 in experiment [13]; 0.922 in experiment [14]. The “glycan array binding signal (z-score)” value in experiment [15] is -0.299.
